Measurements: PubChem BioAssay (NCI)
This is part of a sample that, as a whole, favours compounds with a hit. Of some 79,000 tested, about 15% had one in any assay. Active and inactive are the calls of the source. Cut-off read from the data, not from the text of the source: active = growth inhibition above about 70%; inactive = the rest.

How the values were obtained:
[1] = NCI Yeast Anticancer Drug Screen. Data for the rad52 strain (AID 147);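 note: 0% = growth of vehicle-treated control cultures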; conditions: S. cerevisiae rad52 mutant growth inhibition, stronger effect = higher value
Summary of the method: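 Vehicle-treated cultures served as the reference for growth inhibition of compound-exposed yeast bearing a DNA repair mutation.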

[2] = NCI Yeast Anticancer Drug Screen. Data for the wt1 strain (AID 149);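 note: 0% = growth of vehicle-treated wt1 cultures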; conditions: S. cerevisiae wt1 strain (SPY 50644) growth inhibition, stronger effect = higher value
Summary of the method: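 Compounds are added to wt1 yeast cultures. Growth is then measured. Inhibition is expressed relative to vehicle-treated controls.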

[3] = NCI Yeast Anticancer Drug Screen. Data for the rad50EPP+ strain (AID 151);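 note: 0% = growth of vehicle-treated control cultures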; conditions: S. cerevisiae rad50 mutant strain, stronger effect = higher value
Summary of the method: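 In this screen, rad50EPP+ yeast were exposed to compounds. Growth inhibition was scored against vehicle-treated controls.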

[4] = NCI Yeast Anticancer Drug Screen. Data for the mgt1 strain (AID 153); conditions: S. cerevisiae mgt1 mutant growth inhibition, stronger effect = higher value
Summary of the method: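 mgt1 strain exposed; growth vs vehicle control recorded as inhibition.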

[5] = NCI Yeast Anticancer Drug Screen. Data for the mec2-1 strain (AID 157); conditions: S. cerevisiae mec2-1 strain, stronger effect = higher value
Summary of the method: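 Vehicle-treated cultures served as reference for growth inhibition of compound-exposed mec2-1 yeast.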

[6] = NCI Yeast Anticancer Drug Screen. Data for the rad14 strain (AID 159);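 note: 0% = growth of vehicle-treated control cultures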; conditions: S. cerevisiae rad14 strain growth inhibition, stronger effect = higher value
Summary of the method: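 A mutant yeast strain defective in DNA damage repair is treated with compound; inhibition of its growth is scored against untreated, vehicle-exposed cultures.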

[7] = NCI Yeast Anticancer Drug Screen. Data for the sgs1 mgt1 strain (AID 161);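 note: 0% = growth of cultures given vehicle only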; conditions: S. cerevisiae sgs1 mgt1 strain, stronger effect = higher value
Summary of the method: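 Inhibition of yeast growth, normalised to vehicle-treated controls, is reported for a strain bearing genetic alterations in DNA damage repair.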

[8] = NCI Yeast Anticancer Drug Screen. Data for the CLN2oe strain (AID 163);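 note: 0% = growth of vehicle-only control cultures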; conditions: S. cerevisiae CLN2oe strain, stronger effect = higher value
Summary of the method: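 Inhibition relative to vehicle-treated yeast is reported. Cells: strain with genetic alteration in cell-cycle control, grown with compound.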

[9] = NCI Yeast Anticancer Drug Screen. Data for the cln2 rad14 strain (AID 165);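 note: 0% = growth equal to vehicle treated cultures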; conditions: S. cerevisiae cln2 rad14 strain, stronger effect = higher value
Summary of the method: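 Each compound was tested on cln2 rad14 yeast. Inhibition of growth was calculated against vehicle-exposed controls.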

[10] = NCI Yeast Anticancer Drug Screen. Data for the bub3 strain (AID 167); conditions: S. cerevisiae bub3 mutant strain, stronger effect = higher value
Summary of the method: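 Steps: expose the mutant yeast strain to compound; grow alongside vehicle-treated cultures; measure growth; express inhibition against the vehicle cultures.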

[11] = NCI Yeast Anticancer Drug Screen. Data for the wt2 strain (AID 169);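 note: 0% = growth of vehicle-treated yeast cultures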; conditions: S. cerevisiae wt2 strain growth inhibition, stronger effect = higher value
Summary of the method: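 Inhibition of yeast growth was determined after compound treatment, normalised to controls receiving only vehicle.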

[12] = NCI Yeast Anticancer Drug Screen. Data for the mlh1 strain (AID 171);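 note: 0% = growth of vehicle-treated control cultures of the same strain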; conditions: S. cerevisiae mlh1 strain growth inhibition, stronger effect = higher value
Summary of the method: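 Vehicle-normalised growth inhibition of a repair- or checkpoint-altered yeast strain following compound treatment.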

[13] = NCI Yeast Anticancer Drug Screen. Data for the sgs1 strain (AID 173);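 note: 0% = growth of vehicle-only control cultures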; conditions: S. cerevisiae sgs1 mutant, stronger effect = higher value
Summary of the method: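 Screen format: yeast with repair or checkpoint alterations, compound exposure, growth read relative to vehicle.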

[14] = NCI Yeast Anticancer Drug Screen. Data for the mlh1 rad18 strain (AID 175); conditions: S. cerevisiae mlh1 rad18 strain growth inhibition, stronger effect = higher value
Summary of the method: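 Vehicle-treated cultures served as the reference for growth inhibition in a yeast strain carrying DNA damage repair alterations exposed to each compound.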

[15] = NCI Yeast Anticancer Drug Screen. Data for the rad18 strain (AID 177); conditions: S. cerevisiae rad18 mutant growth inhibition, stronger effect = higher value
Summary of the method: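 Test articles were incubated with altered yeast defective in DNA damage repair. Results are given as inhibition of growth versus vehicle.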

[16] = NCI Yeast Anticancer Drug Screen. Data for the rad50 strain (AID 155);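 note: 0% = growth of vehicle-only cultures of the same strain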; conditions: S. cerevisiae rad50 strain growth inhibition, stronger effect = higher value
Summary of the method: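 Inhibition values express reduced yeast growth in compound-treated cultures relative to vehicle-treated controls.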

[17] = at 5.0 µM (retest, dose inferred, filed as 0.5)
[18] = at 50.0 µM (retest, dose inferred, filed as 5.0)

Measured: growth inhibition

Cc1c([N+](=O)[O-])oc2ccc3ccccc3c12
active: [1]; at 11.0 µM 86% | [1]; at 33.0 µM 94% | [1]; at 100.0 µM 92% | [3]; at 11.0 µM 79% | [3]; at 33.0 µM 91% | [3]; at 100.0 µM 88% | [5]; [18] 90% | [5]; at 50.0 µM 94.8% | [5]; at 100.0 µM 91% | [6]; at 3.7 µM 84% | [6]; at 11.0 µM 86% | [6]; at 33.0 µM 96% | [6]; at 100.0 µM 93% | [7]; [17] 76% | [7]; [18] 92% | [7]; at 50.0 µM 84.4% | [9]; [17] 81% | [9]; [18] 96% | [9]; at 50.0 µM 97% | [13]; at 11.0 µM 78% | [13]; at 33.0 µM 86% | [13]; at 100.0 µM 89% | [14]; [17] 82% | [14]; [18] 94% | [14]; at 50.0 µM 95.3% | [15]; at 1.2 µM 95% | [15]; at 3.7 µM 96% | [15]; at 11.0 µM 96% | [15]; at 33.0 µM 95% | [15]; at 100.0 µM 94%
inactive: [1]; at 1.2 µM 23% | [1]; at 3.7 µM 50% | [2]; at 1.2 µM 2% | [2]; at 3.7 µM 2% | [2]; at 11.0 µM 4% | [2]; at 33.0 µM 11% | [2]; at 100.0 µM 21% | [3]; at 1.2 µM 26% | [3]; at 3.7 µM 50% | [4]; at 1.2 µM -8% | [4]; at 3.7 µM -1% | [4]; at 11.0 µM 3% | [4]; at 33.0 µM 8% | [4]; at 100.0 µM 22% | [5]; at 1.2 µM 6% | [5]; at 3.7 µM 6% | [5]; [17] 18% | [5]; at 11.0 µM 21% | [5]; at 33.0 µM 51% | [6]; at 1.2 µM 43% | [8]; at 1.2 µM -6% | [8]; at 3.7 µM -8% | [8]; at 11.0 µM -6% | [8]; at 33.0 µM 3% | [8]; at 100.0 µM 6% | [10]; at 1.2 µM -11% | [10]; at 3.7 µM -17% | [10]; [17] -66% | [10]; at 11.0 µM -11% | [10]; at 33.0 µM -18% | [10]; [18] -11% | [10]; at 50.0 µM 12.4% | [10]; at 100.0 µM 0% | [11]; at 1.2 µM 1% | [11]; at 3.7 µM 2% | [11]; at 11.0 µM 6% | [11]; at 33.0 µM 14% | [11]; at 100.0 µM 26% | [12]; at 1.2 µM -1% | [12]; at 3.7 µM 1% | [12]; at 11.0 µM -2% | [12]; at 33.0 µM 15% | [12]; at 100.0 µM 35% | [13]; at 1.2 µM 49% | [13]; at 3.7 µM 69%

Oc1ccc2nc3ccccc3nc2c1
inactive: [1]; at 1.2 µM -1% | [1]; at 3.7 µM 4% | [1]; at 11.0 µM 24% | [1]; at 33.0 µM 64% | [2]; at 1.2 µM 1% | [2]; at 3.7 µM 6% | [2]; at 11.0 µM 21% | [2]; at 33.0 µM 26% | [3]; at 1.2 µM -1% | [3]; at 3.7 µM -2% | [3]; at 11.0 µM 23% | [4]; at 1.2 µM -2% | [4]; at 3.7 µM -5% | [4]; at 11.0 µM 10% | [4]; at 33.0 µM 43% | [16]; at 1.2 µM 2% | [16]; at 3.7 µM 5% | [16]; [17] 9% | [16]; at 11.0 µM 23% | [16]; at 33.0 µM 68% | [5]; at 1.2 µM 2% | [5]; at 3.7 µM 7% | [5]; [17] 13% | [5]; at 11.0 µM 24% | [5]; at 33.0 µM 52% | [5]; [18] 58% | [6]; at 1.2 µM 1% | [6]; at 3.7 µM 5% | [6]; at 11.0 µM 18% | [6]; at 33.0 µM 31% | [7]; [17] -3% | [7]; [18] 20% | [7]; at 50.0 µM 48.5% | [9]; [17] 19% | [9]; [18] 20% | [9]; at 50.0 µM 65.5% | [10]; at 1.2 µM 2% | [10]; at 3.7 µM 5% | [10]; [17] -8% | [10]; at 11.0 µM 29% | [10]; at 33.0 µM 46% | [10]; [18] 61% | [12]; at 1.2 µM -3% | [12]; at 3.7 µM -2% | [12]; at 11.0 µM 11% | [12]; at 33.0 µM 27% | [13]; at 1.2 µM -2% | [13]; at 3.7 µM 2% | [13]; at 11.0 µM 18% | [13]; at 33.0 µM 29% | [14]; [17] 35% | [15]; at 1.2 µM -3% | [15]; at 3.7 µM 8% | [15]; at 11.0 µM 15% | [15]; at 33.0 µM 54%
active: [1]; at 100.0 µM 95% | [2]; at 100.0 µM 72% | [3]; at 33.0 µM 77% | [3]; at 100.0 µM 96% | [4]; at 100.0 µM 80% | [16]; [18] 89% | [16]; at 50.0 µM 91.5% | [16]; at 100.0 µM 92% | [5]; at 50.0 µM 72.7% | [5]; at 100.0 µM 95% | [6]; at 100.0 µM 85% | [10]; at 50.0 µM 88% | [10]; at 100.0 µM 82% | [12]; at 100.0 µM 80% | [13]; at 100.0 µM 84% | [14]; [18] 82% | [14]; at 50.0 µM 86.8% | [15]; at 100.0 µM 91%
